From PubChem
Most compounds without a hit are left out; they make up all but 8.2% or so of the library.
KB-3-1 tox – KB-3-1 parental cell cytotoxicity; KB-3-1 viability, CellTiter-Glo ATP luminescence, 72 h; 1.4% of 400,000 active; Potency, µM (doses to about 46.1 µM), usual class: cytotoxic; also: % is scaled to controls: 0 for no effect and ±100 for the full control effect; nearly all actives have a fitted effect of over 60% in size
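KB-3-1 cells, DMEM (no phenol red) + 10% FBS; compound by pin transfer, 72 h, 37 °C. Readout: CellTiter-Glo luminescence after 10 min. Data normalized, curve-fitted.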
KB-V1 cytotox – KB-V1 MDR subline cytotoxicity; KB-V1 MDR cells viability, CellTiter-Glo, 72 h; Potency, µM (top dose mostly 46.1 µM), actives largely listed as cytotoxic; 3.4% of 400,000 active; AID 1347076; also: % is scaled to controls: 0 for no effect and ±100 for the full control effect; nearly all actives have a fitted effect of over 60% in size
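Potencies derive from concentration-effect curves fitted to normalized luminescence (CellTiter-Glo) of KB-V1 cells treated for 72 h at 37 degrees C in phenol-red-free DMEM containing 10% FBS.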
ELG1 repair inh – blocks ELG1-dependent DNA repair in HEK293T cells; Potency, µM (series often up to 46.1 µM), for the others: top-dose activity change, negative = inhibition, actives largely listed as inhibitors; 2.3% of 330,000 active; AID 504467; HEK293T ELG1-luciferase reporter, luminescence, 16 h; DNA damage induced by 5-fluorouridine; also: % is scaled to controls: 0 for no effect and ±100 for the full control effect; nearly all actives have a fitted effect of over 55% in size
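Quantitative HTS, concentration-response format. 2,000 cells/well co-treated with 5-fluorouridine and compound, 16 hr in 5% CO2 at 37 °C; ONE-Glo luminescence read after 30 min.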
MCF10A rereplic – inducers of DNA re-replication in MCF 10A breast cells. MCF 10A DNA re-replication, Hoechst nuclear intensity, 48 h. Potency, µM (top dose mostly 46.1 µM), inactives show at the highest dose activity, positive = re-replication, usual class: activators. AID 624296. 2.9% of 350,000 active; also: % of control where 0% means no effect; nearly all actives have a fitted effect of over 50% in size
SW480 rerep – inducers of DNA re-replication in SW480 colon cancer cells. SW480 DNA re-replication, Hoechst DNA content imaging, 48 h. Potency, µM (top dose mostly 46.1 µM), for the others: at the highest dose re-replication activation, usual class: activators. 1.8% of 340,000 active; also: % of control where 0% means no effect; nearly all actives have a fitted effect of over 55% in size
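DNA re-replication was detected as more nuclei of elevated Hoechst intensity after 48 hr exposure to compound (23 nL pinned per well of 250 cells).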
ELG1 FLuc counter – luciferase inhibition in cell-free luciferin readout for ELG1 hits; shares compounds with ELG1 repair inh; cell-free firefly luciferase luminescence counter-screen, ViewLux; Potency, µM (doses to about 46.1 µM), without a hit: at the top dose activity change, negative = inhibition, actives largely listed as inhibitors; 3% of 350 active; AID 624247; also: % is scaled to controls: 0 for no effect and ±100 for the full control effect
ELG1 Luc conf – inhibits ELG1-dependent DNA repair in HEK293T cells, confirmed; shares compounds with ELG1 repair inh; HEK293T ELG1-luciferase levels, luminescence; cells co-treated with 5-fluorouridine; Potency, µM (series often up to 46.1 µM), inactives show at the highest dose activity change, negative = inhibition, most hits filed as inhibitors; 68% of 670 active; also: % is scaled to controls: 0 for no effect and ±100 for the full control effect; nearly all actives have a fitted effect of over 55% in size
ELG1-Luc MMS – inhibits ELG1-dependent repair under MMS stimulation in HEK293T cells. shares compounds with ELG1 repair inh. HEK293T luciferase-tagged ELG1 level, MMS stimulated. Potency, µM (doses to about 46.1 µM), for inactives: at the highest dose activity change, negative = inhibition, hits mostly inhibitors. 53% of 670 active. AID 624249; also: % is scaled to controls: 0 for no effect and ±100 for the full control effect; nearly all actives have a fitted effect of over 60% in size
ELG1 5FU viab – confirmation of ELG1 repair inhibitors: viability with 5FU; Potency, µM (highest dose often 46.1 µM), inactives show at the highest dose activity change, negative = viability loss, usual class: cytotoxic; 670 tested, under 10 active; shares compounds with ELG1 repair inh; cell viability with 5-FU, ELG1-dependent repair;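 also: ELG1-luc HEK293T cells cotreated with 5-fluorouridine at 10 µM final; viability measured 16 h after compound addition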
ELG1 MMS cell – confirmation of ELG1 repair inhibitors: viability with MMS; AID 624251; Potency, µM (highest dose often 46.1 µM), inactives show at the top dose activity change, negative = viability loss, usual class: cytotoxic; Cell viability with MMS, ELG1-dependent DNA repair; shares compounds with ELG1 repair inh; 33% of 670 active;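 also: ELG1-luc HEK293T cells co-treated with 10 µM MMS; viability read 16 h after compound addition; % is scaled to controls: 0 for no effect and ±100 for the full control effect; nearly all actives have a fitted effect of over 60% in size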
ELG1 unstim viab – counter-screen for ELG1 repair inhibitors: unstimulated cell viability | cell viability counter-screen, unstimulated, luminescence | 8% of 900 active | Potency, µM (doses to about 45.9 µM), inactives show at the top dose activity change, negative = loss of viability, hits mostly cytotoxic | shares compounds with ELG1 repair inh | AID 624252;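 also: compound exposure lasted 16 hours before reading; % is scaled to controls: 0 for no effect and ±100 for the full control effect; nearly all actives have a fitted effect of over 55% in size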
FLuc biochem – firefly luciferase inhibition counter-screen; AID 624253; 10% of 350 active; purified firefly luciferase, luminescence counter-screen; shares compounds with ELG1 repair inh; Potency, µM (doses to about 57.5 µM), for inactives: at the highest dose activity, negative = inhibition, actives largely listed as inhibitors; also: % is scaled to controls: 0 for no effect and ±100 for the full control effect
* = called active by the depositor; i = inactive; ? = inconclusive; . = no result given; [ ] = another dose, or the depositor's remark. Calls follow the shape of the dose curve; as a rule, active = well fitted curve in the direction sought with a large enough effect; inconclusive = small, poorly fitted or top-dose-only effect, or another doubt; inactive = no such curve, though single readings can be large; an effect the other way counts as inactive or inconclusive. Potency is read from the fitted curve at half-maximal effect.

SMILES | KB-3-1 tox | KB-V1 cytotox | ELG1 repair inh | MCF10A rereplic | SW480 rerep | ELG1 FLuc counter | ELG1 Luc conf | ELG1-Luc MMS | ELG1 5FU viab | ELG1 MMS cell | ELG1 unstim viab | FLuc biochem
O=C(CO)C(O)C(O)C(O)CO (centres undefined) | i | i | 27.0% | -8.9% | ? | . | . | . | . | . | . | .
Cc1[nH]c2ccc(OC(=O)N3CCOCC3)cc2c1C(=O)OC(C)C | i | i | ? | 0.4% | -1.5% | . | . | . | . | . | . | .
COC1C(O)C(C)O[C@@H](OC2CC[C@@]3(C)C4CC[C@]5(C)C(C6=CC(=O)OC6)CC[C@@]5(O)C4CC[C@@H]3C2)C1O (some centres undefined) | . | . | . | . | . | ? | 0.0997µM* | 0.0629µM* | ? | 0.141µM* | 0.05µM* | -6.0%
C=C(C)[C@@]12OC3(c4ccccc4)O[C@@H]1[C@@H]1[C@@H]4O[C@]4(CO)[C@@H](O)[C@]4(O)C(=O)C(C)=C[C@H]4[C@@]1(O3)[C@H](C)[C@H]2OC(=O)/C=C/C=C/c1ccccc1 | . | . | . | . | . | 72.5% | . | . | . | . | ? | -0.5%
O=C(CCl)c1ccc(O)c(O)c1 | i | i | . | . | . | . | . | . | . | . | -8.5% | .
O=c1[nH]c(=O)n(Cc2ccc(F)cc2)c(O)c1/C=N/Nc1ccccc1 | i | i | 1.83µM* | 7.4% | -1.8% | . | 6.2% | 1.9% | -0.2% | -3.0% | ? | .
C[N+]1([O-])[C@@H]2CC[C@H]1CC(OC(=O)[C@@H](CO)c1ccccc1)C2 (some centres undefined) | . | . | . | 1.7%[20.6 µM] | -0.5%[20.6 µM] | . | . | . | . | . | . | .
Cc1c(N)cccc1N | i | i | ? | 0.3% | -6.0% | . | . | . | . | . | . | .
